This excerpt belongs to a sample that is enriched for hits.
CHX counter: Cycloheximide Counterscreen for Small Molecule Inhibitors of Shiga Toxin | 300,000 compounds, 12% hits | max response, % | cell reporter, cycloheximide protein synthesis inhibition counterscreen; in the data active = max response mostly above about 13%, no sharp cut-off; inactive = mostly below about 14%; also: read at 38.3 µM for the half of the compounds with a filed dose; 0% is about no effect
LmPK inh: qHTS Assay for Inhibitors of Leishmania Mexicana Pyruvate Kinase (LmPK); Q27686; purified LmPK, Kinase-Glo ATP luminescence, 1 h; Potency, µM (highest dose often 57.5 µM), without a hit: at the top dose activity change, negative = inhibition, usual class: inhibitors; 290,000 compounds, 0.37% hits; AID 1721, 2009; also: potency is read from the fitted curve at half-maximal effect; % is scaled to controls: 0 for no effect and ±100 for the full control effect
Target sequence (Q27686 whole entry, looked up): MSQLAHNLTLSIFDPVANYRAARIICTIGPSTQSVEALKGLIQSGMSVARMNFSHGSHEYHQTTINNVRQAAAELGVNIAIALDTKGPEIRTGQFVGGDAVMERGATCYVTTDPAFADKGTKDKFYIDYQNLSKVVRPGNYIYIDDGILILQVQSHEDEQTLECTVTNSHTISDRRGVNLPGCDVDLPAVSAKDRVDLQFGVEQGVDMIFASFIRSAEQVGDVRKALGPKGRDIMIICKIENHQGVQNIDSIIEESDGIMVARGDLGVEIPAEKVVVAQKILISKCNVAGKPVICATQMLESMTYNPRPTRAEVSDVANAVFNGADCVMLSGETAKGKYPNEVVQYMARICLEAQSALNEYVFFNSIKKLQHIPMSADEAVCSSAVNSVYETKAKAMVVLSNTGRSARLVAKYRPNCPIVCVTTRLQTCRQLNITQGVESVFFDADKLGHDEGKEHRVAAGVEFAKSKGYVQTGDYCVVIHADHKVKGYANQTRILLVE
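Kinase-Glo luminescence read after 1 h RT reaction of 0.1 nM LmPK with 0.5 mM PEP and 0.1 mM ADP. Activity scaled between uninhibited and enzyme-free controls.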
FBPA Giardia inh: qHTS Assay for Inhibitors of Fructose-1,6-bisphosphate Aldolase from Giardia Lamblia. A8B2U2. purified Giardia FBPA. Potency, µM (titrated, usually from 59.6 µM), inactives show top-dose activity, negative = inhibition, most hits filed as inhibitors. 290,000 compounds, 0.71% hits. AID 2451, 2010; also: potency is read from the fitted curve at half-maximal effect; % is scaled to controls: 0 for no effect and ±100 for the full control effect; nearly all actives have a fitted effect of over 55% in size
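Giardia FBPA (40 nM reagent) was preincubated 10 min at RT with compound (up to 57.5 uM final), then substrate plus GAPDH/TPI/NAD/arsenate coupling system with diaphorase/resazurin was added; resorufin fluorescence (525/598 nm) was read after 20 min.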
Tb PYK inh: qHTS of Trypanosoma Brucei Inhibitors; TbPYK enzyme, Kinase-Glo Plus ATP luminescence, 45 min; Potency, µM (highest dose often 76.8 µM), for inactives: top-dose activity, negative = inhibition, most hits filed as inhibitors; 410,000 compounds, 0.12% hits; AID 624173, 2012; also: potency is read from the fitted curve at half-maximal effect; % is scaled to controls: 0 for no effect and ±100 for the full control effect; nearly all actives have a fitted effect of over 50% in size
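Assay buffer: 50 mM TEA pH 7.2, 100 mM KCl, 10 mM MgCl2, 0.05% BSA, 0.01% Tween-20. Pyruvate kinase from T. brucei plus substrate met compound, then ADP (130 uM final). Luminescence was read post 45 min RT.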
Shiga inhibitor: A qHTS for Small Molecule Inhibitors of Shiga Toxin; Vero cells, Shiga toxin protein synthesis inhibition reporter; inhibition, % at 38.7 µM; 290,000 compounds, 9.2% hits; AID 2315, 2010; in the data active = inhibition mostly above about 28%, no sharp cut-off; inactive = mostly below about 43%; also: 0% is about no effect
Sm TGR block: qHTS Assay for the Inhibitors of Schistosoma Mansoni Peroxiredoxins; purified TGR, DTNB reduction, TNB absorbance 405 nm; Potency, µM (doses to about 114 µM), for the others: at the top dose activity change, negative = inhibition, usual class: inhibitors; 360,000 compounds, 3% hits; also: potency is read from the fitted curve at half-maximal effect; % is scaled to controls: 0 for no effect and ±100 for the full control effect; nearly all actives have a fitted effect of over 60% in size
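First, TGR (20 nM dispensed) and NADPH were mixed with compound. Second, a 15 min room-temperature incubation followed. Third, further NADPH and then DTNB were added to start the reaction. Finally, TNB absorbance was monitored kinetically.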
* = called active by the depositor; ? = inconclusive; / = no result shown; + = active, no number; [ ] = dose if it differs, or a comment. Unless noted, calls follow the shape of the dose curve; as a rule, active = well fitted curve in the direction sought with a large enough effect; inconclusive = small, poorly fitted or top-dose-only effect, or another doubt; inactive = no such curve, though single readings can be large; an effect the other way counts as inactive or inconclusive.

SMILES	CHX counter	LmPK inh	FBPA Giardia inh	Tb PYK inh	Shiga inhibitor	Sm TGR block
O=C(c1ccco1)N1CCN(c2nc3ccsc3c(=O)s2)CC1	31*	2%	-17%	-6%	49*	?
CCCCN(CCCC)C(=O)c1cc(Cl)ccc1[N+](=O)[O-]	-3	4%	-2%	-2%	25	-8%
O=C(c1cccc(F)c1)N1CCC2(CC1)CCN(c1ccccn1)CC2	/	/	4%	6%	/	/
CCOC(=O)c1ccc(NC(=O)C(CC)Sc2nnc3c4ccccc4n(C)c3n2)cc1 (stereo not drawn)	/	/	/	-11%	/	4%
COc1cccc(OC)c1C(=O)Nc1ccnn1C	-3	4%	10%	5%	-15	-8%
Nc1ccc2c(c1)C(=O)c1ccc(N)cc1-2	/	/	/	-18%	/	/
CS(=O)(=O)c1ccc2nc(NC(=O)c3cccc([N+](=O)[O-])c3)sc2c1	31*	-9%	-27%	-4%	75*	-6%
O=C(Nc1ccccc1)C1=C[C@H](c2csc3ccccc23)C[C@H](OCc2ccc(CO)cc2)O1	2	10%	0%	1%	3	4%
CC1(C)S[C@@H]2[C@H](NC(=O)[C@H](NC(=O)N3CCN(S(C)(=O)=O)C3=O)c3ccccc3)C(=O)N2[C@H]1C(=O)O	/	/	/	-10%	/	/
O=c1c(S(=O)(=O)c2cccc(Cl)c2)cn(Cc2ccccc2)c2cc(N3CCOCC3)c(F)cc12	/	/	/	5%	/	0%
CN1C(=O)S/C(=C/c2ccc(OCc3cccc(C(=O)O)c3)cc2)C1=O	35*	1%	-4%	2%	37*	-15%
Cc1ccc(-c2ccc(/C=C(\C#N)C(N)=S)n2C)cc1	59*	3%	-5%	-6%	61*	1%
COc1ccccc1NS(=O)(=O)c1cc([N+](=O)[O-])ccc1N/N=C/c1c[nH]c2ccccc12	0	-20%	-5%	0%	-14	-13%
COCCCNC(=S)NNC(=O)c1ccoc1C	4	1%	-22%	-5%	2	18%
CSC(SC)=C(C#N)C(=O)c1ccccc1	15	-1%	3%	1%	-3	11µM*
Cn1nnnc1SCc1ccc(C(=O)Nc2ccccc2F)cc1	32*	-5%	1%	-9%	45*	3%
Cc1ccc(C(=O)Nc2nc(-c3cccnc3)cs2)o1	22	-7%	-4%	-8%	26	-27%
CC1CC1C(=O)N(C)CC(=O)Nc1ccccc1Br (stereo not drawn)	/	/	/	1%	/	/
O=C(NCC(O)COc1ccc([N+](=O)[O-])cc1)Nc1ccccc1 (stereo not drawn)	30*	8%	1%	-3%	34*	5%
CC(C)N1C(=O)S/C(=C/c2cccnc2)C1=O	20*	0%	3%	10%	6	2%
Cc1ccc(C(=O)N/N=C/c2cn(Cc3ccccc3)c3ccccc23)cn1	20*	8%	-2%	1%	31	7%
CC(C)COc1ccc(C(=O)Nc2ccccc2[N+](=O)[O-])cc1	53*	-10%	4%	-3%	+	-3%
CCOC(=O)Cc1csc(NC(=O)/C=C/c2ccc(OC)cc2)n1	37*	1%	-9%	-2%	115*	8%
CC(Nc1cccc2ccccc12)C(=O)N/N=C/c1ccc([N+](=O)[O-])cc1 (stereo not drawn)	16	4%	?	2%	-36	-10%
Cc1ccc(F)cc1NC(=O)COC(=O)c1ccc2ncsc2c1	/	/	/	-8%	/	1%
SMILES	CHX counter	LmPK inh	FBPA Giardia inh	Tb PYK inh	Shiga inhibitor	Sm TGR block
Nc1n[nH]c(C2CC2)c1N=Nc1ccc(Cl)c(Cl)c1	22	2%	5%	6%	51*	6%
Cc1ccc(NC(=O)CC2SCCNC2=O)cc1[N+](=O)[O-] (stereo not drawn)	16*	-1%	4%	1%	12	4%
CCN(CC)C(=O)[C@H]1CC(CC(=O)NCc2ccc(OC)c(OC)c2)C(=O)N2CCc3c([nH]c4ccc(OC)cc34)[C@]12C (stereo partly drawn)	/	/	/	-2%	/	/
Clc1ccc(-c2cnc3ccccc3n2)cc1	67*	-14%	0%	-6%	67*	-2%
Cc1ccc(-c2cn(-c3cccc(Cl)c3)c(S(=O)(=O)CC(=O)Nc3cccc(C)c3)n2)cc1	/	/	/	-11%	/	5%
Cc1nn(-c2ccccc2)c(C)c1/C=N/N1CCN(Cc2ccccc2)CC1	/	/	1%	/	/	/
Cn1c(C(=O)N2CCN(c3ncccn3)CC2)cc2c(=O)n(C)c3ccccc3c21	-2	5%	18µM*	-4%	-5	?
Cc1ccc(-n2ncc3c(N4CCN(CCO)CC4)ncnc32)cc1Cl	/	/	/	1%	/	7.9µM*
O=c1cnc2ccccc2n1Cc1ccccc1C(F)(F)F	-4	7%	-4%	0%	-3	-16%
CCOC(=O)c1[nH]c(C)c(C(=O)Nc2ccc3c(c2)CCC3)c1C	10	-2%	16%	-5%	14	3%
O=C(Nc1nc2cc3c(cc2s1)OCO3)c1ccc(N2C(=O)CCC2=O)cc1	0	0%	6%	1%	19	-2%
COc1cccc(-c2nnc(N)o2)c1	10*	-1%	4%	3%	26	7%
COc1cccc(Sc2nc(-c3ccccc3)ncc2S(C)(=O)=O)c1	31*	-1%	8%	0%	50*	2%
Nc1ccccc1C(=O)Nc1cccc2ccccc12	35*	0%	-13%	4%	36*	-27%
OCc1nc2c(ccc3ccccc32)[nH]1	12*	-3%	-2%	1%	10	-11%
O=C(COc1ccc(Br)cc1)N(Cc1ccccc1)c1ccccn1	15	0%	-1%	4%	53*	-2%
Cc1ccc(Cl)cc1NC(=O)Cn1c(=O)n(C(C)C)c(=O)c2oc3ccccc3c21	/	/	/	4%	/	-3%
COc1ccc(-c2nc3c(c4c2C[C@H](c2ccccc2)OC4)CN(C(=O)NCCc2c[nH]c4ccccc24)CC3)c(C)c1	/	-10%[11.5 µM]	1%[12.9 µM]	/	/	/
CC(=O)NCC(=O)N[C@H](CCC(=O)O)C(=O)O	/	/	6%	/	/	/
Cc1ccc(NC(=O)NC(=S)NC(=O)c2ccccc2)cc1	48*	8%	?	-4%	88*	-18%
CC(C)C[C@@H](CC(=O)N[C@@H](CCC(=O)O)CC(=O)O)NC(=O)[C@@H]1CNCC[C@H]1NC(=O)C[C@@H](NC(=O)C[C@H](Cc1ccccc1)NC(=O)[C@@H]1CCCC[C@H]1N)C(C)C	/	/	-24%	/	/	/
O=C(NCc1cc(F)ccc1F)C1CCC(=O)N(C2CCCCCC2)C1 (stereo not drawn)	35*	-10%	/	-1%	86*	-1%
O=C(Cc1ccc(Br)cc1)N1CCN(c2ccc(F)cc2)CC1	-4	1%	1%	-5%	-8	-7%
COc1ccc(CNC(=S)NC2CCCCC2)cc1	14	-2%	-15%	-6%	7	4%
Cc1ccc(C(=O)N/N=C/c2ccc(-c3ccccc3[N+](=O)[O-])o2)cn1	19*	-2%	?	-20%	20	?
